Reference: PubChem BioAssay (EPA / NIEHS)
Several values for one entry are separate records, joined by “and”; a condition that tells them apart may be missing. Identical values can stand only once. More than one record can exist for a structure, and the calls need not agree. Activity calls are given as the source filed them. The calls were made as follows: active = hit-call score of the fitted dose curve at least 0.9, where 1 is the maximum; inactive = score below 0.9.

Experiment: BSK_BE3C_SRB: Viability Assessment in the BioMAP Diversity Plus: BE3C Assay (AID 2283028);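 as to AC50: fitted both ways so AC50 may mark signal gain or loss versus DMSO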
Details: primary human bronchial epithelial cells
Procedure: BSK_BE3C is a cell-based, multiplexed-readout assay that uses bronchial epithelial cell, a human lung primary cell, with measurements taken at 24 hours after chemical dosing in a 96-well plate.BSK_BE3C_SRB is an assay component measured in the BSK_BE3C assay. It measures 0.1% sulforhodamine related to cell death using Sulforhodamine staining technology.Data from the assay component BSK_BE3C_SRB was analyzed into 1 assay endpoint. This assay endpoint, BSK_BE3C_SRB, was analyzed with bidirectional fitting relative to DMSO as the negative control and baseline of activity. Using a type of viability reporter, gain or loss-of-signal activity can be used to understand changes in the signaling. Furthermore, this assay endpoint can be referred to as a primary readout, because this assay has produced multiple assay endpoints where this one serves a signaling function. To generalize the intended target to other relatable targets, this assay endpoint is annotated to the cell morphology intended target family, where the subfamily is cell conformation.
The levels of cell surface (or secreted, indicated by the prefix "s") biomarker endpoints were measured by ELISA. Overt cytotoxicity to cells in confluent adherent cultures (all systems other than the BT system) was assessed by measuring total protein levels using sulforhodamine B (SRB) staining in parallel cultures at the time of biomarker measurements, indicated as SRB endpoints. For proliferation assays for adherent cell types, individual cell types are cultured at sub-confluence and relative cell numbers quantified by SRB staining at time points optimized for each system (48 h: 3C and CASM3C systems; 72 h: BT and HDF3CGF systems; 96 h: SAg system). SRB was performed by staining cells with 0.1% SRB after fixation with 10% TCA and reading wells at 560 nm.Viability and proliferation of PBMC (T cells) was quantified by Alamar Blue reduction for the SAg and BT systems. For PBMC viability (referred to as PBMC Cytotoxicity within the assay endpoint names), cells were plated (75,000/well in a 96-well plate) and then chemical samples added for 1 h before addition of activators, SEB and TSST-1 (20 ng/mL final concentration each). Cells were incubated for 90 h. Then, Alamar Blue (20 uL/well) (Invitrogen, Cat DAL1100) was added for 6 h, and the plates were read with a fluorescence microplate reader at 546/580 nm (excitation/emission). For PBMC proliferation, cells were plated and activated as above but incubated for only 16 h prior to addition of Alamar Blue. Plates were read after 6 h.

| Compound | outcome | AC50 |
| --- | --- | --- |
| Nc1ccc(Oc2ccc(N)cc2)cc1 | inactive |  |
| Clc1ccc(C(c2ccc(Cl)cc2)C(Cl)(Cl)Cl)cc1 | inactive |  |
| ClC1=C(Cl)[C@]2(Cl)[C@H]3[C@H]([C@@H]4C=C[C@H]3C4)[C@@]1(Cl)C2(Cl)Cl | inactive |  |
| CCCCCOC(=O)c1ccccc1C(=O)OCCCCC | inactive |  |
| CCC12COCN1COC2 | inactive |  |
| O=[N+]([O-])c1ccc(Oc2ccc(Cl)cc2Cl)cc1 | inactive |  |
| CCCCCCCCCCCCCN1CC(C)OC(C)C1 (stereo not given) | inactive |  |
| CCC[CH2][Sn]([Cl])([CH2]CCC)[CH2]CCC |  | 0.148 µM (active) |
| O=C(Oc1ccc(Br)cc1)N1CCN2CCC1CC2 | inactive |  |
| [Cl-].[Cl-].[Hg+2] |  | 34.7 µM (active) |
| CCNS(=O)(=O)C(F)(F)C(F)(F)C(F)(F)C(F)(F)C(F)(F)C(F)(F)C(F)(F)C(F)(F)F | inactive | 49.7 µM (active) and 50.3 µM (active) |
| CCOc1cccc(C2(N3CCN(c4ccccc4)CC3)CCC(C)CC2)c1 (stereo not given) | inactive |  |
| Clc1ccc(C(c2ccc(Cl)cc2)C(Cl)Cl)cc1 | inactive |  |
| CC(O)CCO (stereo not given) | inactive |  |
| O=P(OCCCl)(OCCCl)OCCCl | inactive |  |
| C[C@]12C=CC3=C4CCC(=O)C=C4CC[C@H]3[C@@H]1CC[C@@H]2O | inactive |  |
| COC(=O)c1ccccc1N | inactive |  |
| COc1cc(C=O)cc2c1[C@H](COC(N)=O)[C@]1(OC(C)=O)ON2C[C@H]2[C@@H]1N2C(C)=O |  | 6.31 µM (active) |
| CCN(CC)CCO | inactive |  |
| CCOC(=O)[C@]1(c2ccccc2)Oc2ccccc2[C@@H]1N | inactive |  |

| Compound | outcome | AC50 |
| --- | --- | --- |
| N#CC(Br)(Br)C(N)=O | inactive |  |
| Brc1ccc(Oc2ccccc2)cc1 | inactive |  |
| CO[C@@H]1[C@H](OC(=O)NC(=O)CCl)CC[C@]2(CO2)[C@H]1[C@@]1(C)O[C@@H]1CC=C(C)C | inactive |  |
| CC(C)(C)OOC(=O)c1ccccc1 | inactive |  |
| O=C(Nc1ccccc1)c1ccccc1I | inactive |  |
| Oc1ccccc1Cl | inactive |  |
| CCN(CC)N=O | inactive |  |
| OCCOCCO | inactive |  |
| Cc1ccc(N)c(N)c1 | inactive |  |
| CNC(=O)Oc1cccc2c1OC(C)(C)C2 | inactive |  |
| CCCCCCCCOC(=O)c1ccc(C(=O)OCCCCCCCC)c(C(=O)OCCCCCCCC)c1 | inactive |  |
| CCCCC(CC)COC(=O)c1ccc(C(=O)OCC(CC)CCCC)c(C(=O)OCC(CC)CCCC)c1 (stereo not given) | inactive |  |
| CN(C)[C@@H]1C(=O)C(C(N)=O)=C(O)[C@@]2(O)C(=O)C3=C(O)c4c(O)cccc4[C@@](C)(O)[C@H]3C[C@@H]12 | inactive |  |
| O=C(O)C1C2CCC(O2)C1C(=O)O (stereo not given) | inactive |  |
| CC(C)(OOC(C)(C)c1ccccc1)c1ccccc1 | inactive |  |
| [O-][Cl+]O | inactive |  |
| COP(=S)(OC)SCN1C(=O)c2ccccc2C1=O | inactive |  |
| Cc1ccc(N=C=O)cc1N=C=O | inactive |  |
| COC(=O)Nc1nc2ccccc2[nH]1 | inactive |  |
